This is part of a sample that, as a whole, favours compounds with a hit. Of some 83,000 tested, about 20% had one in any assay.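 96-well plates, one dose, 48 hours. Percent growth reported; active if below 10.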 A number with no mark means an inactive call. Active and inactive are the calls of the source.
Key:
Test in all cases: NCI-60 one-dose screen, 48 h (100 = growth as untreated, 0 = no growth, -100 = all killed)
Details in all cases: 10 µM unless noted
NCI-H23 lung = test system: NCI-H23 lung
NCI-H226 lung = test system: NCI-H226 lung
NCI-H322M lung = test system: NCI-H322M lung
HOP-62 NSCLC = test system: HOP-62 NSCLC
NCI-H460 lung = test system: NCI-H460 lung
HOP-92 NSCLC = test system: HOP-92 NSCLC
NCI-H522 lung = test system: NCI-H522 lung
A549/ATCC NSCLC = test system: A549/ATCC NSCLC
786-0 renal = test system: 786-0 renal
COLO 205 colon = test system: COLO 205 colon
DU-145 prostate = test system: DU-145 prostate
K-562 leukemia = test system: K-562 leukemia
MALME-3M melanoma = test system: MALME-3M melanoma
MDA-MB-231 breast = test system: MDA-MB-231 breast
SF-268 CNS = test system: SF-268 CNS
SF-295 CNS = test system: SF-295 CNS
SF-539 CNS = test system: SF-539 CNS
UACC-257 melanoma = test system: UACC-257 melanoma

SMILES	growth (NCI-H23 lung)	growth (NCI-H226 lung)	growth (NCI-H322M lung)	growth (HOP-62 NSCLC)	growth (NCI-H460 lung)	growth (HOP-92 NSCLC)	growth (NCI-H522 lung)	growth (A549/ATCC NSCLC)	growth (786-0 renal)	growth (COLO 205 colon)	growth (DU-145 prostate)	growth (K-562 leukemia)	growth (MALME-3M melanoma)	growth (MDA-MB-231 breast)	growth (SF-268 CNS)	growth (SF-295 CNS)	growth (SF-539 CNS)	growth (UACC-257 melanoma)
CN(C)CCn1cc(-c2ccc3c(Nc4ccc(CC(=O)Nc5cccc(F)c5)cc4)ncnc3c2)cn1	-57.2% [30 µM] (active)	-36.7% [30 µM] (active)	-94.5% [30 µM] (active)	-23.2% [30 µM] (active)	-74.1% [30 µM] (active)	-28.8% [30 µM] (active)	-30.5% [30 µM] (active)	-41.4% [30 µM] (active)	-50.8% [30 µM] (active)	-61.8% [30 µM] (active)	-95.8% [30 µM] (active)	-29.2% [30 µM] (active)	-92% [30 µM] (active)	-85.7% [30 µM] (active)	-61.7% [30 µM] (active)	-79.8% [30 µM] (active)	-94.2% [30 µM] (active)	-59.7% [30 µM] (active)
Cn1cc(-c2ccc3nc(-c4ccc(CC(=O)Nc5cc(C(C)(C)C)no5)cc4)cnc3c2)cn1	41.8% [30 µM]	30.8% [30 µM]	26.7% [30 µM]	61.3% [30 µM]	21.1% [30 µM]	-3.39% [30 µM] (active)	26.6% [30 µM]	33.9% [30 µM]	35.7% [30 µM]	61.6% [30 µM]	22.6% [30 µM]	4.38% [30 µM] (active)	0.481% [30 µM] (active)	-5.94% [30 µM] (active)	27.4% [30 µM]	23.2% [30 µM]	16.3% [30 µM]	41.9% [30 µM]
COc1ccc(-n2sc(=O)n(Cc3ccc(COC(=O)C(C)c4ccc(CC(C)C)cc4)cc3)c2=O)cc1 (stereo unspecified)	78.1%	68.2%	94.9%	66.8%	76.4%	19.2%	-32.9% (active)	80.8%	57.3%	-10.9% (active)	43.9%	-11.6% (active)	-49.4% (active)	62.4%	71.9%	97.2%	26.8%	54.9%
O[C@H]1CO[C@H]2[C@@H]1OC[C@@H]2Oc1ccc(Nc2nc(Nc3ccc(F)c(Cl)c3)ncc2F)cc1Cl	101%	96.9%	101%	118%	106%	101%	98.4%	102%	97.7%	116%	117%	115%	100%	95.4%	103%	92.1%	95%	106%
COc1ccc(/C(C)=C(\c2ccc(Cl)cc2)c2ccc(OCCCN(C)C)cc2)cc1F	78.1%	98%	67.6%	52.8%	-3.98% (active)	92%	77%	57.2%	62.2%	7.6% (active)	73.5%	-0.587% (active)	17.2%	73.7%	81.8%	53.5%	44.9%	17.1%
CCN(CC)CCOc1ccc(/C(=C(\C)c2ccc(F)c(OC)c2)c2ccc(Cl)cc2)cc1	25.6%	75.7%	65.7%	-4.66% (active)	-54.2% (active)	20.4%	26.9%	30.7%	-64.9% (active)	-58.6% (active)	41.3%	-7.49% (active)	-81.6% (active)	27.9%	53%	-21.6% (active)	-68.3% (active)	12.3%
COc1ccc(/C=C2\COc3ccc(O)c(O)c3C2=O)c(OC)c1	78.8%	92.4%	73.7%	72.9%	72.4%	91.5%	-17% (active)	62.9%	61.1%	107%	67.2%	14%	32.9%	56.6%	54.8%	95.6%	49.5%	54.4%

Source: PubChem BioAssay (NCI)
